According to PubChem BioAssay AID602410 (Johns Hopkins Ion Channel Center, 2012):
Screen size: about 340,000 compounds; about 2,800 (0.82%) were called active. This is one part of a sample in which actives are shown more often than they occur.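 Rule for the calls: active = B-score under library mean minus 4 SD, starting fluorescence ratio at most library mean plus 5 SD; inactive = the rest.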

Target: Potassium channel subfamily K member 3 (Homo sapiens) (UniProt O14649)
Test: human KCNK3 channel inhibitors, primary screen, CHO cells, FluxOR thallium flux, B-score (AID 602410);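 for B-score: more negative B-score means stronger inhibition of thallium flux through KCNK3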
Details: FluxOR fluorescence, at 10 µM; hits give low values

Potassium channel subfamily K member 3 (Homo sapiens), sequence (O14649 whole entry, looked up): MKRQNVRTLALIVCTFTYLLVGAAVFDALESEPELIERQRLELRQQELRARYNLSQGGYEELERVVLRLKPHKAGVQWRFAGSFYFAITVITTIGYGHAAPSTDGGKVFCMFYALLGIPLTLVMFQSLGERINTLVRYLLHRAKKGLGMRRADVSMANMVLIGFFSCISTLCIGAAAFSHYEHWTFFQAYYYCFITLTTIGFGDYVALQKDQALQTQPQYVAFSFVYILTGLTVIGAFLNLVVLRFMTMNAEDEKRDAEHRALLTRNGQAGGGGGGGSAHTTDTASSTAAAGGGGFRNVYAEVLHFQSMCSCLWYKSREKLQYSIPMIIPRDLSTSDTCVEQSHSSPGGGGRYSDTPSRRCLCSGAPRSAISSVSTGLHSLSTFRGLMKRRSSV

| SMILES | B-score |
| --- | --- |
| COc1ccc(C(=O)c2c3ccc([N+](=O)[O-])cc3[n+]([O-])n2CCCN)cc1 | inactive |
| CC(Nc1nc(N2CCCC2)nc2ccccc12)c1ccccc1 (stereo not given) | inactive |
| O=C(OCC(O)C(O)COC(=O)c1ccccc1)c1ccccc1 (stereo not given) | inactive |
| Cc1ccc(C)c(C(=O)COC(=O)Cn2[nH]c(=O)c3ccccc3c2=O)c1 | -9.1 (active) |
| Cn1c(=O)c2sccc2n(Cc2ccc(Br)cc2)c1=O | inactive |
| COc1ccccc1OCC(=O)Nc1ccccc1C(=O)NC1CC1 | inactive |
| COc1ccc(CC(=O)NCc2nnc(SCC(=O)Nc3nccs3)n2C)cc1 | inactive |
| COCCCNC(=O)CCc1nc2cccnc2n1Cc1ccc(OC)cc1 | inactive |
| CCC(C)Sc1nc2c(c(=O)[nH]c(=O)n2C)n1CC(O)COc1cccc2ccccc12 (stereo not given) | inactive |
| O=P(c1cccs1)(c1cccs1)c1cccs1 | inactive |
| COc1ccccc1OCc1nnc(SCC(N)=O)n1-c1ccccc1 | inactive |
| O=C(OCN1C(=O)c2ccccc2C1=O)/C(=C\c1ccco1)NC(=O)c1ccccc1 | inactive |
| COc1ccc(S(=O)(=O)N(C)CC(=O)NCCCN2CCOCC2)cc1Cl | inactive |
| COCCNC(=O)Cn1cc(C(=O)c2cccs2)c2ccccc21 | inactive |
| Oc1ccc(/C=N/Nc2nc(-c3ccccc3F)nc3ccccc23)c(O)c1 | -11 (active) |
| Cc1ccc(CSc2nc3[nH]ncc3c(=O)[nH]2)cc1 | inactive |
| CCOc1ccc(C(C)=O)cc1COC(=O)c1cnc(Cl)c(Cl)c1 | inactive |
| Cc1ccc(NC(=O)COC(=O)C2CC2)cc1S(=O)(=O)N1CCOCC1 | inactive |
| CCC1CCCCN1C(=S)Nc1ccc(C(C)=O)cc1 (stereo not given) | inactive |
| O=C1c2ccccc2C(Nc2ccc3c(c2)OCCO3)N1Cc1ccco1 (stereo not given) | inactive |
| O=C(NCCc1c[nH]c2ccccc12)c1cc2ccccc2oc1=O | inactive |
| CC(C)N1C(=O)N(c2ccccc2)C(C)(O)CC1(C)C (stereo not given) | inactive |
| FC(F)(F)c1cc(-c2cccs2)nc(NCc2ccco2)n1 | inactive |
| COc1ccc(Nc2ncnc3sc(C)cc23)cc1 | inactive |
| CCOC(=O)[C@@H]1[C@H]2COc3ccc(Br)cc3[C@H]2N2C(=O)N(c3ccc(C)cc3)C(=O)[C@@]12C | inactive |
| O=S(=O)(O)CCN1CCOCC1 | inactive |
| COc1ccccc1C(c1nnnn1C(C)(C)C)N1CCN(Cc2ccccc2)CC1 (stereo not given) | -8.94 (active) |

| SMILES | B-score |
| --- | --- |
| N/C(=N\OC(=O)CCn1cccc(C(F)(F)F)c1=O)c1ccc(OC(F)(F)F)cc1 | inactive |
| CN(C)CCCN1C(=O)CSC1c1ccc([N+](=O)[O-])cc1 (stereo not given) | inactive |
| Cc1nc2cccnc2nc1C | inactive |
| Cc1cc(C)c(S(=O)(=O)c2ccccc2)c(OC(=O)c2c(F)cccc2Cl)n1 | -14.3 (active) |
| COc1cccc(C(=O)Nc2cc3c(cc2Br)OCCCO3)c1 | inactive |
| Cc1ccc(Cl)cc1NC(=O)CN1CCN(S(=O)(=O)N2CCOCC2)CC1 | inactive |
| C=CCSc1nnc(N2C(=O)C(O)=C(C(=O)c3ccco3)C2c2ccc(F)cc2)s1 (stereo not given) | -10.6 (active) |
| CCCC(=O)Nc1cccc(NC(=S)NC(=O)C(C)Oc2ccc(Cl)cc2Cl)c1 (stereo not given) | inactive |
| CCOC(=O)C1=C(CN2CCc3ccccc32)NC(=O)NC1c1cc(C)ccc1C (stereo not given) | inactive |
| COc1ccccc1N(CCOc1ccccc1)S(=O)(=O)c1ccccc1 | -10 (active) |
| O=C(NCCc1ccccc1)c1ccc2c(c1)N(Cc1ccccc1)CCS2 | -11.6 (active) |
| CC(=O)N1CC[n+]2c(-c3ccc([N+](=O)[O-])cc3)csc21 | inactive |
| CCn1c(SCC(=O)NC2CCCC2)nnc1-c1ccoc1C | inactive |
| Cc1ccc(C(=O)N2CCCC(c3ccccc3)=N2)cc1 | inactive |
| COc1cc(C(=O)Nc2oc(-c3ccccc3)c(-c3ccccc3)c2C#N)cc(OC)c1OC | -10.4 (active) |
| CCOCc1c(C(=O)N2CCN(Cc3ccc(Br)s3)CC2)oc2ccccc12 | inactive |
| Cc1ccc(OCCOc2cccc(/C=N/NC(N)=O)c2)cc1 | inactive |
| OC(CN=c1sc2ccccc2n1CC(O)COc1ccccc1)COc1ccccc1 (stereo not given) | -12.6 (active) |
| CCCNC(=O)c1ccc(N2CCC3(CC2)CC(c2cccc(Br)c2)=NO3)c(NC(=O)c2ccco2)c1 | inactive |
| CN(C(=O)Cn1nnc(-c2ccc(F)cc2)n1)C1CCS(=O)(=O)C1 (stereo not given) | inactive |
| O=[N+]([O-])c1ccc2c(c1)Nc1nc3ccccc3nc1N2 | inactive |
| CCn1ncc(Br)c1C(=O)Nc1cc(C)ccc1F | -9.47 (active) |
| O=C(c1cc(COc2cccc(C(F)(F)F)c2)on1)N1CCSCC1 | inactive |
| CCCCn1c(N)c(N(CCOC)C(=O)c2cccc(S(=O)(=O)N3CCCCC3)c2)c(=O)[nH]c1=O | inactive |
| COc1cccc(NC(=O)CN(C)C(=O)/C=C/c2cc(OC)ccc2OC)c1 | inactive |
| Cc1ccc(F)c(NC(=O)CCc2ccccc2)c1 | inactive |
| Cc1cccc2c1-c1sc(C(=O)NCCCN3CCc4ccccc4C3)cc1CO2 | -9.55 (active) |

| SMILES | B-score |
| --- | --- |
| O=C(NC1CC1)C1CCCN(C(=O)NC2CCCCC2)C1 (stereo not given) | inactive |
| O=C(CS(=O)(=O)Cc1ccccc1)Nc1cccnc1 | inactive |
| Cc1nnc(C)c2c(C)n(N)c(C)c12 | inactive |
| CC(C)(C)Nc1nc(-c2ccccn2)nc2ccccc12 | inactive |
| C=CCc1cc(S(=O)(=O)c2ccc(O)c(CC=C)c2)ccc1O | -11 (active) |
| CCN(CC)C(=O)CN(c1cccc(OC)c1)S(=O)(=O)c1ccc(C)cc1 | inactive |
| COc1ccccc1-c1c(C#N)c(N)nc2c1CCC2 | inactive |
| FC(F)(F)c1cccc(Cc2noc(CN3CCC(N4CCCCC4)CC3)n2)c1 | inactive |
| CCN1CCN(c2c(Cl)cccc2NC(=O)c2ccc(Br)o2)CC1 | inactive |
| Cc1ccc(NC(=O)COc2ccc(-n3ccnc3)cc2)cc1Cl | inactive |
| CN(CC(=O)Nc1ccc(F)cc1)CC(=O)Nc1ccc(Cl)c(S(=O)(=O)N2CCOCC2)c1 | inactive |
| CC(C)(C)N1CC(c2nc3ccccc3n2Cc2ccc(F)cc2)CC1=O (stereo not given) | inactive |
| Clc1ccc(-c2cc(C3CCNCC3)[nH]n2)c(Cl)c1 | inactive |
| NC(=S)Nc1c(Cl)cccc1Cl | inactive |
| CC1CCCN(CC(=O)Nc2cc(Cl)ccc2Oc2ccccc2)C1 (stereo not given) | -11.4 (active) |
| Cc1c(C(=O)N2CCCc3ccccc32)sc2nc(-c3ccccc3)cn12 | -9.27 (active) |
| N#C/C(=C\C1=C(N2CCOCC2)C(=C\c2ccccc2)/CC1)C(=O)Nc1ccccc1F | inactive |
| C#CC(C)(C)NC(=O)c1cnc(-c2ccccc2)nc1-c1ccccc1 | inactive |
| C=CCN(N=Nc1cccc([N+](=O)[O-])c1)c1cccc([N+](=O)[O-])c1 | -9.23 (active) |
| O=C1CCCN2N=C(SCC(=O)Nc3ccc(Br)cc3)SC2=N1 | inactive |
| CC(C(=O)NCC1CCCCC1)N(C)Cc1cccc(Cl)c1 (stereo not given) | -8.9 (active) |
| Cc1ccc(NCc2n[nH]c(=S)n2-c2ccccc2)cc1Cl | inactive |
| CCCC(=O)Nc1ccccc1N1CCN(C(=O)c2ccccc2)CC1 | inactive |
| CC(Nc1nc(N2CCOCC2)nc2ccccc12)c1ccccc1 (stereo not given) | inactive |
| Cc1cccc(NC(=O)c2ccc(S(=O)(=O)N(C)c3ccccc3)cc2)n1 | inactive |
| Cc1cc(C)c(C#N)c(SCc2ccccc2C(=O)O)n1 | inactive |
| COc1ccccc1N1CCN(C(=O)c2cc3c(-c4ccc(Cl)cc4)nn(C)c3s2)CC1 | -10.1 (active) |

| SMILES | B-score |
| --- | --- |
| O=C(NCCc1ccccn1)c1nc(Cn2cc([N+](=O)[O-])cn2)no1 | inactive |
| Oc1ccc(-c2nc3ccccc3nc2-c2ccc(O)cc2O)c(O)c1 | inactive |
| O=C(Nc1cc(=O)[nH]c2ncnn12)c1ccccc1Cl | inactive |
| CSc1cccc(NC(=S)N(Cc2ccccc2)Cc2ccccn2)c1 | inactive |
| c1ccc2c(NCC3CCCO3)nc(-c3ccncc3)nc2c1 (stereo not given) | inactive |
| FC(F)(F)c1cccc(N/N=C/c2ccccc2)c1 | inactive |
| CC1CC(C)CN(c2ccc(S(=O)(=O)N3CCOCC3)cc2)C1 (stereo not given) | inactive |
| COC(=O)c1cc2c(ccn2C)n1C | inactive |
| O=C(Nc1cccc(S(=O)(=O)Nc2ccc(Cl)cc2)c1)c1ccc2c(c1)OCCO2 | -9.14 (active) |
| FC(F)(F)c1cc(-c2ccco2)nc(NCc2ccc(Cl)cc2)n1 | -8.85 (active) |
| CCCN1Cc2cccc(C(=O)Nc3ccc(S(=O)(=O)N4CCCCCC4)cc3)c2C1=O | inactive |
| O=C(NCc1ccccc1)C1=C[C@@H](c2ccc(C(F)(F)F)cc2)C[C@@H](OCc2ccc(CO)cc2)O1 | inactive |
| CCCCc1nc2ccccc2c(NC(=O)CN2CCN(C)CC2)c1CCC | inactive |
| O=C(c1ccccc1F)N(Cc1ccccc1)Cc1ccccc1 | inactive |
| Cc1cc(C)cc(NC(=S)NCCc2c[nH]c3ccccc23)c1 | inactive |
| CCOC(=O)N1CCN(Cc2nc3cc(NC(=O)CC)ccc3n2CC)CC1 | inactive |
| COC(=O)c1cccc(-n2[nH]nnc2=S)c1 | inactive |
| N/C(=N\OC(=O)Cc1ccc([N+](=O)[O-])cc1)c1ccccn1 | inactive |
| COc1ccc(CN(C)C(=O)c2cc(-c3ccc(C)cc3C)nc3ccccc23)c(OC)c1OC | -12.7 (active) |
| O=C(CC1NCCNC1=O)Nc1cc(Cl)cc(Cl)c1 (stereo not given) | inactive |
| Cc1ccc(S(=O)(=O)NNC(=S)NC(C)(C)C)cc1 | inactive |
| CCn1cc(C(=O)N2CCN(Cc3ccc4c(c3)OCO4)CC2)c2cc(OC)c(OC)cc2c1=O | inactive |
| c1ccc(CN=C2Nc3ccccc3CS2)nc1 | inactive |
| COc1ccc(C)cc1NC(=O)CNCc1cccs1 | inactive |
